Source: PubChem
Sampled rows, rich in hits. Any-hit rate of the full collection: about 2.8%.
Fam108B counter: counter-screen for RBBP9 inhibitors: inhibitors of mouse Fam108B | recombinant Fam108B, FP-Rh probe fluorescence polarization | 300,000 tested, 0.33% active | inhibition, % at 9.51 µM;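 active = inhibition above the screen mean inhibition plus 3 SD, computed separately per campaign, cut at about 18% in these data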;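 also: inhibitors lower polarization as less probe binds the enzyme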
PAFAH2 inh: inhibitors of human PAFAH2 | Q99487 | recombinant PAFAH2, FP-rhodamine activity probe, fluorescence polarization | inhibition, % at 3.39 µM | 340,000 tested, 0.99% active | AID 492956;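 active = inhibition above the mean over all tested compounds plus 3 SD, cut at about 30% in these data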;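 also: inhibitors block probe labeling of enzyme so polarization drops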
PAFAH1B2 inh: PAFAH1B2 (human) inhibition; P68402; recombinant PAFAH1B2, FP-rhodamine activity probe, fluorescence polarization; inhibition, % at 3.39 µM; 340,000 tested, 1.2% active; AID 492953;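 active = inhibition above the mean of all tested compounds plus 3 SD, cut at about 24% in these data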
Target sequence (P68402 whole entry, looked up): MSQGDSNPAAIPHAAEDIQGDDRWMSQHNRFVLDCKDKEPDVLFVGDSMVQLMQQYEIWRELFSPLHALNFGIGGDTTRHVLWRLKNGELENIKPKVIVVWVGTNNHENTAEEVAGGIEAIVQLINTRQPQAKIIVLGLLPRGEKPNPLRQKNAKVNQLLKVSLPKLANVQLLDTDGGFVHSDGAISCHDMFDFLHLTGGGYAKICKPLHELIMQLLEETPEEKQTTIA
pPAFAH inh: pPAFAH (human) enzyme inhibition; Q13093; recombinant pPAFAH, FP-rhodamine probe fluorescence polarization; inhibition, % at 3.39 µM; 330,000 tested, 1.5% active; AID 463082;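 active = inhibition above the mean inhibition across the screen plus 3 SD, cut at about 25% in these data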;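 also: inhibitors block binding of the rhodamine activity-based probe so polarization drops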
PME-1 primary: PME-1 (human) inhibition. Q9Y570. recombinant PME-1, FP-Rh probe fluorescence polarization. inhibition, % at 5.9 µM. 320,000 tested, 0.53% active;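 active = inhibition above the campaign mean of all compounds plus 3 SD, cut at about 26% in these data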;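 also: competitive labeling of PME-1 active site by serine hydrolase directed probe; inhibitors block probe labeling so polarization falls and inhibition rises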
PAFAH1B3 FP inh: PAFAH1B3 (human) inhibition; AID 492972; Q15102; 340,000 tested, 0.28% active; recombinant PAFAH1B3, FP-rhodamine probe, fluorescence polarization; inhibition, % at 3.39 µM;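 active = inhibition above the screen-wide average of all tested compounds plus 3 SD, cut at about 25% in these data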
Target sequence (Q15102 whole entry, looked up): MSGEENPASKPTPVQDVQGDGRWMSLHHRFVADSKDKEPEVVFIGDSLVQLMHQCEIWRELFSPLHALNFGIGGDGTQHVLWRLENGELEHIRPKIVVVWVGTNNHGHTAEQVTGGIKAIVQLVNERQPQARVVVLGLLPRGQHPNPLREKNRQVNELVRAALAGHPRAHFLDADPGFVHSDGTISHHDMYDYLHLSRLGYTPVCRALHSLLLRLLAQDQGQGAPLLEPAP
Large screens that a line does not name were inactive.

CC[C@]12c3[nH]c4cc(CCC(=O)N(C)C)ccc4c3CCN1C(=O)[C@@H](CC(=O)NCCc1ccccn1)C[C@@H]2C(=O)N1CCN(C(=O)c2ccco2)CC1	none (no result: Fam108B counter, PME-1 primary)
CC1CCN(C(=O)c2[nH]cnc2C(=O)Nc2ccc(Cl)cc2)CC1	none (no result: Fam108B counter)
CCOc1ccc(NS(=O)(=O)c2ccc(C(=O)N3CCC3)cc2)cc1	pPAFAH inh 46
Cc1[nH]n(-c2ccccc2)c(=O)c1/C=N/NC(=O)c1cccc([N+](=O)[O-])c1	none
COC(=O)c1c(NC(=O)/C=C/C(=O)O)sc(C)c1-c1ccc(C(C)C)cc1	none
COc1ccccc1CN(C)CC(=O)NC(=O)NC1CCCCC1	pPAFAH inh 34 (no result: Fam108B counter)
COc1cc(/C=N/N(c2ccccc2)c2ccccc2)ccc1O	pPAFAH inh 27
COc1ccc(C(=O)NCCc2ccc(C(F)(F)F)cc2)cc1S(=O)(=O)N1CCOCC1	none (no result: Fam108B counter)
O=C(CC1CC2CCC1C2)Nc1nc(-c2ccccn2)cs1 (centres undefined)	PAFAH1B2 inh 54.6
Cc1ccc(S(=O)(=O)Oc2ccc(/C=C3/C(=N)N4C(=NC3=O)SN=C4S(C)(=O)=O)cc2)cc1	PAFAH1B2 inh 50.0
Cc1cc(NCCN2CCOCC2)n2nc(C)c(-c3ccc(Cl)cc3)c2n1	pPAFAH inh 28
CCOC(=O)NC(=O)CSc1nnnn1-c1ccccc1	none
O=C(O)c1cc(-c2ccco2)nc2cc3ccccc3cc12	pPAFAH inh 25.2
O=C1Nc2ccccc2/C1=N\N=C\C1=C(N2CCOCC2)C(=C\c2ccccc2)/CC1	PME-1 primary 30.6
O=c1c2c(nc3n1CCCCC3)-c1ccccc1CC21CCCC1	PAFAH1B2 inh 27.8
CCCCNc1c(-c2ccc(OC)c(SC3CCCCC3)c2)nc2cnccn12	pPAFAH inh 33
O=C(COC(=O)c1ccc(S(=O)(=O)N2CCCCCC2)cc1)NCc1ccc(F)cc1	none (no result: Fam108B counter, pPAFAH inh, PME-1 primary)
O=C(O)c1cc(O)ccc1O	none (no result: Fam108B counter, pPAFAH inh, PME-1 primary)
CCOC(=O)c1ccc(Nc2nc(N)c3cc(OC)c(OC)cc3n2)cc1	PME-1 primary 27
CN(C)C(CNS(=O)(=O)c1cc([N+](=O)[O-])ccc1Cl)c1ccco1 (centres undefined)	none (no result: Fam108B counter, PME-1 primary)
CC(C)c1ccc(C(=O)COC(=O)C(O)c2ccccc2)cc1 (centres undefined)	pPAFAH inh 29 (no result: Fam108B counter, PME-1 primary)
O=[N+]([O-])c1cc(S(=O)(=O)N2CCCCCC2)ccc1F	PAFAH1B2 inh 29.2
CN(CC(=O)Nc1ccc(C#N)cc1)Cc1ccc(Cl)cc1	PAFAH1B2 inh 31
Cc1cc2c(c(CO)c1CCO)C(=O)[C@@H](C)[C@@H]2O	none (no result: Fam108B counter, PME-1 primary)
COc1cc(NC(=O)C2=COCCO2)c(OC)cc1Cl	none
COc1ccc2ccccc2c1C(=O)/C=C\c1ccoc1	pPAFAH inh 27
Cc1ccc(SCCNC(=O)c2ccc(C)c(S(=O)(=O)Nc3cccc(C)c3)c2)cc1	pPAFAH inh 30
COc1cc(OC)c(NC(=O)CCNS(=O)(=O)c2ccc3c(c2)oc(=O)n3C)cc1Cl	pPAFAH inh 24.7
CCc1ccc(C2CC(c3ccc(Cl)cc3)n3nc(N)nc3N2)cc1 (centres undefined)	PAFAH1B2 inh 36.2
Cc1ccc(C)c(SCC(=O)OCC(=O)NCc2ccccc2)c1	pPAFAH inh 25
O=C1/C(=C/c2ccccn2)SC(=S)N1Cc1ccccc1	none (no result: PAFAH2 inh, PAFAH1B2 inh, PAFAH1B3 FP inh)
Cc1ccc(OCC(COCc2ccccc2)NC(C)C)cc1 (centres undefined)	none
O=C1ON=C(c2ccccc2)/C1=C/c1ccc(OS(=O)(=O)c2ccccc2)cc1	PAFAH1B2 inh 101.0
COc1ccc(S(=O)(=O)Nc2ccc3c(c2)C(=O)N([C@H](C)CO)C[C@H](C)[C@@H](CN(C)S(=O)(=O)c2cccs2)O3)cc1	PAFAH1B2 inh 26 (no result: Fam108B counter, PME-1 primary)
COc1ccccc1CNCCS(=O)(=O)NN1CCOCC1	none (no result: Fam108B counter, PME-1 primary)
